Screening results as filed in PubChem BioAssay.
ATXN2 expr inh – ATXN2 expression inhibition; HEK-293 ATXN2-luciferase reporter, luminescence, 24 h; hit rate 0.72% among 360,000; AID 1745845; Potency, µM (doses to about 57 µM), without a hit: at the highest dose activity change, negative = inhibition, usual class: inhibitors; also: % is scaled to controls: 0 for no effect and ±100 for the full control effect; nearly all actives have a fitted effect of over 55% in size
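qHTS (up to 57 uM final) was run with 24 h compound exposure of reporter cells at 37 °C. Each well was multiplexed: SteadyGlo luminescence measured ATXN2-luciferase expression after a fluorogenic Gly-Phe-AFC viability readout (25 uM final).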
HepG2 viability – counter-screen for TGF-b inhibitors: cytotoxicity in HepG2 cells. hit rate 0.76% among 410,000. HepG2 CAGA-GFP viability, ATP luminescence, 18 h. Potency, µM (titrated, usually from 46.1 µM), for inactives: top-dose activity change, negative = cytotoxicity, hits mostly cytotoxic. AID 588856
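CellTiter-Glo luminescence gave cytotoxicity after 18 hours at 37 degrees C. The cells were HepG2 CAGA-GFP in 1% FBS DMEM, stimulated with 500 pg/mL TGF-beta after compound addition. %Activity was normalised to no-cell wells (complete cell-killing) and DMSO (no toxicity), and curves were fitted and classified.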
S2 tox – viability counter-screen for ATXN expression inhibitors | S2 cells (HEK-293 line with an ATXN2-luciferase reporter) viability, CellTiter-Fluor protease fluorescence, 24 h | Potency, µM (top dose mostly 56.7 µM), usual class: cytotoxic | hit rate 0.49% among 400,000 | AID 651635; also: nearly all actives have a fitted effect of over 40% in size
12-LOX inh – inhibitors of human 12S-lipoxygenase ALOX12. purified 12hLO, xylenol orange hydroperoxide absorbance. hit rate 1.1% among 580,000. Potency, µM (series often up to 108 µM), without a hit: top-dose activity change, negative = inhibition, hits mostly inhibitors. P18054; also: % is scaled to controls: 0 for no effect and ±100 for the full control effect
Target sequence (P18054 whole entry, looked up): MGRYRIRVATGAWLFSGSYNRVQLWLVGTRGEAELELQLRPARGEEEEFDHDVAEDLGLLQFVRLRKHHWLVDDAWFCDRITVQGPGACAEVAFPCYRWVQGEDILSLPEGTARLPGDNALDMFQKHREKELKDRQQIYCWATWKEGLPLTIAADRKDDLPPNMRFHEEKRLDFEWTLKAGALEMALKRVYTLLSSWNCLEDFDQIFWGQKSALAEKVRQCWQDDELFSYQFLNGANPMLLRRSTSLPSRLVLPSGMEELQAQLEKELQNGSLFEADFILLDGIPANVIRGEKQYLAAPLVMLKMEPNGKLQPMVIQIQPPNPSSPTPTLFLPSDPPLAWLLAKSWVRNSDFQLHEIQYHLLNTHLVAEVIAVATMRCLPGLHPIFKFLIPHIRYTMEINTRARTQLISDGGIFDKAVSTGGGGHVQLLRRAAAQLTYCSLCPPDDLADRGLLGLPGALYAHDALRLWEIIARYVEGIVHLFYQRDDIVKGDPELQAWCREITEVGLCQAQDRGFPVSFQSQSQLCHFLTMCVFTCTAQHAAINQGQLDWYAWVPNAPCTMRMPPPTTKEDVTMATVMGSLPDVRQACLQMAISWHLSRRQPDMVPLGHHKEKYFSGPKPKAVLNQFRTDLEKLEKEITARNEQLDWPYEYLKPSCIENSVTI
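Purified human 12hLO (150 nM final) in 25 mM Hepes, 0.01% Triton X-100, pH 7.0 was preincubated 15 min at room temperature with compound. Then 40 uM arachidonic acid was added, 30 min. Hydroperoxide was read by Fe-XO absorbance ratio 573/405 nm.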
TGFb inhibitor – inhibitors of TGF-b signaling; HepG2 CAGA-GFP TGF-b/SMAD3 reporter, GFP fluorescence, 18 h; TGF-beta stimulated, 500 pg/mL final; Potency, µM (doses to about 46.1 µM), inactives show top-dose activity, negative = inhibition, usual class: inhibitors; hit rate 1.2% among 410,000; AID 588855; also: % is scaled to controls: 0 for no effect and ±100 for the full control effect; nearly all actives have a fitted effect of over 65% in size
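HEPG2 CAGA-GFP, 1000 cells/well; 2 h settle, 37 C; cpd via pin tool; TGF-b 500 pg/mL final; 18 h, 37 C; GFP imaging ex488/em500-530; %Activity normalised to -TGF-b and +DMSO controls; CRC fit, curve class.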
* marks the source's active call; other numbers are inactive results; i = inactive; ? = inconclusive; . = no result given; [ ] = dose if it differs, or a comment. In the library only some 2.7% were active in any assay of this set; here they are far more common. Calls follow the shape of the dose curve; as a rule, active = well fitted curve in the direction sought with a large enough effect; inconclusive = small, poorly fitted or top-dose-only effect, or another doubt; inactive = no such curve, though single readings can be large; an effect the other way counts as inactive or inconclusive. Potency is read from the fitted curve at half-maximal effect.

SMILES	ATXN2 expr inh	HepG2 viability	S2 tox	12-LOX inh	TGFb inhibitor
C#CCOCCOCCOCCNc1nc(N2CCN(C(=O)CCCCCCCCCCNC(=O)Cn3cc(C[C@@H](C)O)nn3)CC2)nc(N2CCN(C(=O)CCCCCCCCCCNC(=O)[C@H](CCCCN)n3cc(CCCC(=O)O)nn3)CC2)n1	-7.8%	-5.0%	i	?	-8.1%
CN1C[C@@H](NC(=O)Nc2ccccc2)C[C@H]1c1nc(-c2ccccc2)no1	.	.	.	28.2µM*	.
Cc1ccccc1OCc1nc(-c2ccc(NC(=O)c3ccco3)cc2)no1	-3.0%	-24.2%	?	8.9%	-0.8%
COc1cc(C2NCC(c3ccc(Cl)cc3Cl)c3c2[nH]c2ccccc32)cc(OC)c1OC (centres undefined)	-24.0%	0.2%	i	28.2µM*	-13.1%
CN(C(=O)/C=C/c1ccccc1)C1CCS(=O)(=O)C1 (centres undefined)	0.7%	3.7%	i	3.0%	11.2%
Nc1nc(N)c2c(Oc3ccc(F)cc3)cccc2n1	.	-50.0%	.	.	12.6µM*
CN(C)c1ccc(Nc2nc(N)c3ccccc3n2)cc1	5.01µM*	12.6µM*	i	?	-1.9%
Fc1ccccc1NC(=S)NCCc1ccccc1	47.8%	-0.1%	i	0.0%	5.0%
CS(=O)(=O)c1ncc(Cl)c(C(=O)N(Cc2ccc(Cl)cc2)Cc2ccco2)n1	5.62µM*	3.16µM*	.	-26.2%	5.01µM*
Cc1c(Br)c(=O)oc2c(Br)c(O)c(O)cc12	2.4%	-29.1%	.	22.4µM*	?
COc1cc(SC#N)ccc1N=Cc1c(C)[nH]n(-c2ccc(C)c(C)c2)c1=O	11.2µM*	8.91µM*	12.6µM*	-5.3%	?
O=C1OC(Nc2nc(-c3ccc(F)cc3)cs2)c2ccccc21 (centres undefined)	-37.6%	-39.6%	?	-0.2%	11.2µM*
O=S(=O)(c1ccc(NC(=S)NCCC(c2ccccc2)c2ccccc2)cc1)N1CCOCC1	?	-21.0%	?	44.7µM*	?
CC(Cc1c[nH]c2ccccc12)NC(=O)CNc1nc(Cl)nc2nc[nH]c12 (centres undefined)	.	.	.	2.8%	.
O=C(c1ccsc1)N1CCCC2(C1)Nc1cccnc1NC2=NC1CCCC1 (centres undefined)	.	.	.	10.1%	.
CCN(CC)CCOc1ccc(Nc2ncc3cc(-c4c(Cl)cccc4Cl)c(=O)n(C)c3n2)cc1	1.72µM*	.	.	?	.
CCN(CC)CC(=O)c1c(C)n(C)c2ccc(OC)cc12	.	-4.1%	.	7.94µM*	3.7%
Cc1ccccc1C1C=C(c2ccccc2)OC(c2ccccc2)=C1C=O (centres undefined)	.	.	.	5.62µM*	.
O=C(c1cnc(Cc2c[nH]c3ccccc23)c(I)c1)N1CCOCC1	.	.	.	20µM*	.
CCOC(=O)c1cccc(NC(=O)/C=C/c2cccc([N+](=O)[O-])c2)c1	-13.9%	1.1%	i	6.7%	2.1%
Cc1ccc(OCCCc2c(C)n[nH]c2C)cc1	-10.0%	-28.9%	i	6.31µM*	?
CCOc1ccc(C(=O)Nc2ncc(C)s2)cc1OCC	.	.	.	6.9%	.
CC1=C(C(=O)OC(C)C)C(c2ccc(C(C)(C)C)cc2)N2C(=O)CCSC2=N1 (centres undefined)	.	.	.	11.8%	.
O/N=C/c1ccc(Cl)c(Cl)c1	.	.	.	-10.3%	.
O=C(NCc1noc(-c2ccco2)n1)c1ccc(Br)cc1	.	.	.	-23.1%	.
SMILES	ATXN2 expr inh	HepG2 viability	S2 tox	12-LOX inh	TGFb inhibitor
COc1cc(N2C(=O)C=CC2=O)ccc1N1C(=O)C=CC1=O	?	-103.2%	.	-22.6%	?
O=C(Nc1nc2ccccc2[nH]1)c1ccc(F)cc1	?	-36.2%	i	4.8%	-14.5%
N#C/C(=C(/O)CSc1ccccn1)c1nc2ccccc2s1	-19.6%	-34.5%	i	-14.0%	-22.3%
CCNC(=S)NS(=O)(=O)c1ccc(CC)cc1	-6.0%	-26.7%	i	6.31µM*	-1.8%
COc1ccc(-c2cn3c(n2)sc2cc(C(=O)NCCCc4ccccc4)ccc23)cc1	.	-26.7%	.	?	-9.0%
CCCNC(=O)NC(=O)CSc1cc(C)c2ccccc2n1	.	.	.	-28.3%	.
Cc1cccc(NC(=S)NC2CCCCC2)n1	18.7%[11.3 µM]	-1.2%	i	39.8µM*	0.0%
